NPC1 promoter act – NPC1 promoter activation; Huh7 NPC1 promoter luciferase reporter, 24 h; Potency, µM (titrated, usually from 9.22 µM), for the others: at the top dose activation, most hits filed as activators; 2.4% of 320,000 active; AID 485313; note: % of control where 0% means no effect; nearly all actives have a fitted effect of over 60% in size
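Huh7 reporter cells (NPC1 promoter driving luciferase) are dosed with compound for 24 h at 37 °C, 5% CO2; luciferase detection reagent is then added and luminescence measured after 10 min at ambient temperature.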
Rab9 promoter act – activators of Rab9 promoter; Huh7 Rab9 promoter-luciferase reporter, luminescence, 24 h; Potency, µM (series often up to 9.22 µM), inactives show top-dose activation, negative = inhibition, most hits filed as activators; 2.8% of 320,000 active; AID 485297; note: % of control where 0% means no effect; nearly all actives have a fitted effect of over 60% in size
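Quantitative HTS format; Huh7 Rab9-luciferase reporter cells (1500/well) receive compound 2 h post-plating, incubate 24 h at 37 °C, then get luciferase reagent for 10 min before luminescence reading.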
ELG1 genotoxic – inducers of genotoxicity in HEK293T ELG1-luciferase cells; 1.3% of 330,000 active; HEK293T ELG1-luciferase reporter, luminescence, 16 h; Potency, µM (top dose mostly 46 µM), inactives show at the highest dose activity change, positive = activation, actives largely listed as activators; note: % of control where 0% means no effect; nearly all actives have a fitted effect of over 60% in size
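HEK293T cells expressing luciferase-tagged ELG1 were treated with compound or DMSO for 16 hr at 37°C. Luciferase activity was then read after 30 min with ONE-Glo at room temperature; rising signal flags genetic stress.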
FLuc counter – counter-screen for miR-21 project: firefly luciferase inhibitors or activators; 6.9% of 360,000 active; Potency, µM (titrated, usually from 57.5 µM), without a hit: top-dose activity change, negative = inhibition, most hits filed as inhibitors; purified FLuc, Km substrates, luminescence inhibition; P08659;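 note: plate controls were vehicle for no effect and reference inhibitor for full effect; nearly all actives have a fitted effect of over 55% in size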
Target sequence (P08659 whole entry, looked up): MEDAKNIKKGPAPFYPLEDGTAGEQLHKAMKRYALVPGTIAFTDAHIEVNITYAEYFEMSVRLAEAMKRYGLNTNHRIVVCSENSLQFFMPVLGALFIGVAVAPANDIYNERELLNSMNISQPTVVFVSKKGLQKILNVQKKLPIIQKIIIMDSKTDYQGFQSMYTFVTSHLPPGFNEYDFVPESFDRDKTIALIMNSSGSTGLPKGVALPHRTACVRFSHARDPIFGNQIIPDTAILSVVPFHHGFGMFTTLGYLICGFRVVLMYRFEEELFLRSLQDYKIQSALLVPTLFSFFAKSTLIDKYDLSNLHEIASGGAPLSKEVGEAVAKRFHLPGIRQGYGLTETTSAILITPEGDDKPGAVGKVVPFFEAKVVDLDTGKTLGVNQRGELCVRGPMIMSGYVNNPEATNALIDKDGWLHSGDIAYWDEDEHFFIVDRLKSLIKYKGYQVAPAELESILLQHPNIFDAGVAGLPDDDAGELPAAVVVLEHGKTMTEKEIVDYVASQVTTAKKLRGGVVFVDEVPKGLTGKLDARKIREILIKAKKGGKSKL
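Purified P. pyralis luciferase, 10 nM final, with Km-level 10 uM D-luciferin and 10 uM ATP in 50 mM Tris acetate pH 7.5, 10 mM Mg acetate, 0.01% Tween-20, 0.05% BSA; 6-point qHTS titration about 60 µM downward; luminescence read.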
SMN2 splice up – increases expression of the SMN2 splice variant. HEK293 SMN2-luciferase splicing reporter, luminescence, 30-36 h. AID 1458. 2.8% of 210,000 active. Potency, µM (doses to about 46.1 µM), for the others: top-dose activity change, positive = activation, usual class: activators; note: % of control where 0% means no effect; nearly all actives have a fitted effect of over 55% in size
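HEK293 cells carry an SMN2 […]–luciferase reporter in which exon 7 inclusion puts luciferase in frame. Cells were plated 10-12 h before compound addition, then incubated 30-36 h at 37C. ONE-Glo luminescence was read; sodium butyrate at 4.5 mM final served as control.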
Starred values were filed as active, the others as inactive; ? = inconclusive; nt = no result shown; [ ] = remark or other dose. Most compounds without a hit are left out; they make up all but 7.4% or so of the library. Calls come from the whole dose curve; as a rule, active = well fitted curve in the direction sought with a large enough effect; inconclusive = small, poorly fitted or top-dose-only effect, or another doubt; inactive = no such curve, though single readings can be large; an effect the other way counts as inactive or inconclusive. Potency is the fitted concentration of half-maximal effect.

SMILES	NPC1 promoter act	Rab9 promoter act	ELG1 genotoxic	FLuc counter	SMN2 splice up
O=C(N/N=C/c1ccc(OC(F)F)cc1)c1ccc(CSc2nc3ccccc3[nH]2)cc1	-6%	4%	0%	17µM*	-6%[1.84 µM]
COc1cccc(/C=N/Nc2ccnc(=O)[nH]2)c1O	-22%	-20%	11%	17µM*	nt
O=C(N/N=C\c1ccc(F)cc1)c1ccc(F)cc1	?	?	?	19µM*	?
COc1ccc2oc(C(=O)Nc3nnc(C)s3)c(C)c2c1	?	0.71µM*	3.3µM*	0.6µM*	nt
CS(=O)(=O)c1cnc(-c2ccccc2)nc1Sc1ccc(F)cc1	-5%	2%	?	-18%	nt
COc1ccc(NC(=O)c2ccc3nc(-c4ccccc4)c(-c4ccccc4)nc3c2)c(OC)c1	2%	-2%	13%	6%	-11%
CN(CC1CCCN(CCc2cccc(C(F)(F)F)c2)C1)C(=O)c1cc2ccccc2o1 (stereo unspecified)	1%	-10%	0%	1%	nt
Cc1ccc(-c2cc(Cc3ccncc3)c(=O)[nH]n2)cc1	0%	-5%	4%	-4%	nt
COc1ccc(OCCOC(=O)CCS(=O)(=O)c2ccc(C)cc2)cc1	-2%	-2%	-7%	1%	nt
Cc1ccc(N=Nc2c(C)[nH]n(-c3ccccc3)c2=O)c(C)c1	-6%	-4%	14%	-2%	nt
C=CCNc1ncnc2c1cnn2-c1ccc(OC)cc1	0.63µM*	0.4µM*	?	3.4µM*	?
CCn1c(SCC(=O)N/N=C/C=C/c2ccco2)nnc1-c1ccccc1	-5%	-7%	1%	?	-41%
CCOc1ccccc1-c1nc(-c2ccncc2)no1	nt	nt	nt	-19%	-5%
CC(=O)Nc1ccc2nc(NC(=O)c3ccc([N+](=O)[O-])o3)sc2c1	12%	16%	-13%	21µM*	nt
COC(C)(C)CCCC(C)C/C=C/C(C)=C/C(=O)O (stereo unspecified)	nt	nt	nt	nt	-3%
O=C(COc1ccccc1Cl)Nc1ccccc1OCc1cc(=O)n2ccccc2n1	nt	nt	nt	19µM*	nt
Cc1sc2c(c1C)c(=O)n(-c1ccc(Cl)cc1)c(=O)n2Cc1c(F)cccc1Cl	nt	nt	nt	-1%	9%
O=c1c2ccccc2sn1-c1ccccc1	10%	25%	17%	7.6µM*	6%
Cc1ccc2c(=O)cc(C(=O)Nc3ccc(S(=O)(=O)Nc4onc(C)c4C)cc3)oc2c1C	nt	nt	nt	?	9%
C=C1C2CC[C@]3(CCC4[C@@]5(C)CCC[C@@]4(CN(CCO)C5)[C@@H]3C2)[C@@H]1O (stereo partly specified)	nt	nt	nt	nt	16%
O=C(NCc1ccco1)c1cc2ccc(O)cc2oc1=O	?	?	?	11µM*	8%
COc1ccc(-c2nc3scc(CCNC(=O)c4cc(OC)cc(OC)c4)n3n2)cc1	nt	nt	nt	-5%	nt
Cc1cs/c(=N/C(=S)Nc2ccccc2)n1C	1.1µM*	1.6µM*	2.9µM*	4.8µM*	1.3µM*
C#CCNC(=O)C1=C[C@H](C2CCCCC2)C[C@H](OCc2ccc(CO)cc2)O1	4%	8%	2%	-19%	nt
N#C/C(=C\c1c(N2CCCCC2)nc2ccccn2c1=O)S(=O)(=O)c1ccccc1	-1%	-4%	-3%	2%	nt
SMILES	NPC1 promoter act	Rab9 promoter act	ELG1 genotoxic	FLuc counter	SMN2 splice up
COCCn1c(=O)c(-c2ccc(F)cc2)nc2cnc(Oc3ccc(OC)cc3)nc21	nt	nt	nt	nt	-7%
Cc1ccc(C(=O)Nc2cccc(N(C)S(C)(=O)=O)c2)cc1S(=O)(=O)Nc1ccccc1	3%	-3%	-9%	-3%	-3%
Cc1csc2nc(SCC(=O)Nc3ccccc3F)[nH]c(=O)c12	-3%	-7%	-7%	0%	nt
CCN1C(=O)/C(=C2\SC(N3CCOCC3)=NC2=O)c2ccccc21	18%	26%	3%	11µM*	nt
CN1N=C2c3ccccc3CCC2C1c1ccc(Cl)cc1 (stereo unspecified)	?	?	?	11µM*	nt
O=C(/C=C/c1ccccc1)Nc1cccc(S(=O)(=O)Nc2ccccc2F)c1	-2%	-3%	-3%	6.7µM*	12%
COc1ccc2nc(NC(=O)CN3CCN(C)CC3)sc2c1	1%	-3%	10%	?	-11%
COc1cccc(NC(=O)c2cc3ccccc3o/c2=N\O)c1	0.79µM*	0.71µM*	0.41µM*	0.54µM*	nt
NC(=O)c1cc(-c2csc(-c3cccnc3)n2)ccc1O	24%	4%	4%	?	nt
Cc1cc2n(n1)C(c1ccco1)Nc1ccccc1-2 (stereo unspecified)	-6%	1%	3%	0%	-2%
O=C(O)c1cccc(Nc2ncnc3sccc23)c1	28%	15%	-1%	7.6µM*	4%
Cc1ccc(N/C=C2/Sc3ccccc3NC2=O)cc1	?	3.2µM*	?	1.9µM*	?
CNC(=O)c1sc(-c2ccc(Cl)cc2)nc1C	nt	nt	nt	15µM*	?
O=C(Nc1nc(-c2ccccc2)cs1)C1CCCCN1S(=O)(=O)c1ccccc1 (stereo unspecified)	9%	1%	1%	-1%	-38%
Cc1cc(OCC(=O)N2CCOCC2)ccc1[N+](=O)[O-]	3.2µM*	2.8µM*	?	24µM*	nt
COc1ccc(CC(=O)Nc2nccs2)cc1S(=O)(=O)N1CCOCC1	nt	nt	-1%	nt	nt
O=C(Nc1ccc(C(=O)N2CCN(c3ccccc3F)CC2)cc1)c1nsc2ccccc12	nt	nt	nt	5.4µM*	nt
Cc1ccc2nc(-c3ccc(Cl)c(NC(=O)c4cccc([N+](=O)[O-])c4C)c3)oc2c1	nt	nt	nt	-20%	2%
CCCNS(=O)(=O)c1cc(-c2nnc3c4ccccc4c(C)nn23)ccc1OC	nt	nt	nt	2%	-22%
O=C(COC(=O)c1cnccn1)c1ccc(Cl)cc1	-5%	0%	2%	19µM*	3%
CCN(CC(=O)Nc1ccccc1C(F)(F)F)C(=O)C1CC(=O)N(Cc2ccccc2)C1 (stereo unspecified)	-1%	-6%	-1%	-1%	nt
COC(=O)Cc1c(OC)ccn(CCc2c[nH]c3ccccc23)c1=O	?	3.2µM*	?	17µM*	11µM*
Cc1ccc(NC(=O)c2cnc(SCC(=O)NCC3CCCO3)n(C)c2=O)cc1C (stereo unspecified)	?	?	21µM*	4.8µM*	nt
Cc1ccc(Nc2nc(N)nc(CSc3nc4ccccc4s3)n2)cc1	3%	0%	-7%	-26%	-1%
CC(=O)c1cc2c(cc1NC(=O)c1ccc(C)cc1)OCCO2	0%	2%	14%	5.4µM*	nt
SMILES	NPC1 promoter act	Rab9 promoter act	ELG1 genotoxic	FLuc counter	SMN2 splice up
COc1ccc(-c2nnc(NC(=O)Cc3ccccc3)o2)cc1	-3%	7%	-1%[9.26 µM]	-9%	nt
COc1ccc(/C=C2\CCn3c2nc2cc(C(=O)O)ccc2c3=O)cc1OC	-3%	-34%	1%	-4%	nt
O=C(CNC(=O)c1cccs1)c1ccc(Cl)cc1	1.1µM*	0.5µM*	?	6µM*	nt
O=c1[nH]c(CSc2nnc(Nc3ccccc3)s2)nc2ccccc12	-1%	1%	7%	1%	nt
CN1/C(=C\C=C2/SC(=S)NC2=O)C(C)(C)c2ccccc21	-13%	-32%	0%	?	nt
O=C(NCc1ccccc1)C12CC3CC(CC(C3)C1)C2	-2%	29%	-7%	-1%	-8%
CCOc1ccc(N/C=C/C(=O)c2ccccc2)c([N+](=O)[O-])c1	0.1µM*	0.1µM*	?	0.12µM*	0.56µM*
COCC(=O)Nc1nc(-c2ccc(-c3ccccc3)cc2)cs1	2.2µM*	0.79µM*	0%	?	nt
CCc1ccc(/C=C/C(=O)C2C(=O)c3ccccc3C2=O)cc1	?	?	1%	0.43µM*	?

Source: PubChem (National Center for Advancing Translational Sciences (NCATS))
